# Source: PubChem BioAssay
# Calls of active or inactive are those of the source.
# Tests used:
# [1] = small molecules captured by biotinylated probe aFSTL3 – biochemical, small-molecule microarray, fluorescence 635/667, stem cell growth factor project, primary screen (AID 1064); settings: higher = more signal;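 also: measures binding of the biotinylated anti-FSTL3 antibody to printed compounds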
# [2] = binders from COS7 lysate, DM2A8 probe, primary screen, torsin A project, cell lysate, small-molecule microarray, fluorescence 635/667 (AID 1065); settings: higher = more signal, COS7 lysate expressing mutant human TOR1A
# [3] = small molecules captured by biotinylated probe aFGF2 – biochemical, small-molecule microarray, fluorescence 635/667, stem cell growth factor project, primary screen (AID 1067); settings: higher = more signal;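 also: measures binding of biotinylated aFGF2 protein to printed compounds on slides; z-score merges feature fluorescence and signal-to-noise across triplicate slides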
# [4] = small molecules captured by biotinylated probe aFGF10 – biochemical, small-molecule microarray, fluorescence 635/667, stem cell growth factor project, primary screen (AID 1071); settings: higher = more signal;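 also: score merges 667 nm spot intensity and signal to noise from triplicate slides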
# [5] = molecular target: Neurogenic locus notch homolog protein 2 (Homo sapiens) (UniProt Q04721); test: small molecules binding Notch2 protein – biochemical, small-molecule microarray, 635 nm fluorescence, stem cell growth factors, primary screen (AID 1073); settings: higher = more signal
# [6] = molecular target: Pro-neuregulin-1, membrane-bound isoform (Homo sapiens) (UniProt Q02297); test: small molecules binding neuregulin-1 protein – biochemical, small-molecule microarray, fluorescence 635/667, psychiatric disease protein project, primary screen (AID 1075); settings: NRG1 binding, 635 nm fluorescence, higher = more signal;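 also: score combines 667 nm spot fluorescence with signal to noise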
# [7] = test system: Neuregulin-1 EGF-like domain; test: small molecules binding NRG1 EGF domain – biochemical, small-molecule microarray, 635 nm fluorescence, primary screen (AID 1081); settings: higher = more signal;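 also: binding of the protein to compounds printed on small-molecule microarray slides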
# [8] = FRG1 expression reporter modulators in myotubes – cell-based, C2C12 myotubes, firefly/Renilla luciferase, luminescence, FRG1 inhibition for FSHD, primary screen (AID 1084); settings: FRG1 promoter luciferase, higher = more signal, called active from +8 up or from −8 down
# [9] = small molecules captured by biotinylated probe aFST – biochemical, small-molecule microarray, fluorescence 635/667, stem cell growth factor project, primary screen (AID 1086); settings: higher = more signal;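 also: score merges 667 nm fluorescence with signal-to-noise of each printed compound spot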
# [10] = binders of probe aHhip on microarray, primary screen, stem cell growth factor project, biochemical, small-molecule microarray, fluorescence 635/667 (AID 1087); settings: higher = more signal;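 also: score merges spot fluorescence at 667nm with spot signal to noise ratio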
# [11] = test system: PRMT1 (protein arginine N-methyltransferase 1); test: small molecules binding arginine methyltransferase PRMT1 – biochemical, small-molecule microarray, 635 nm fluorescence, primary screen (AID 1088); settings: higher = more signal;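 also: binding of Prmt1 protein to compounds spotted on small-molecule microarray slides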
# [12] = growth effects on S. cerevisiae YJM789 – YJM789 clinical isolate, OD600, 24 h, basal, primary screen (AID 1089); settings: higher = more signal, called active from +8 up or from −8 down;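 also: growth of clinical yeast isolate S. cerevisiae YJM 789 seeded 1000 cells per well; test concentration not given here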
# [13] = S. pombe growth modifiers, basal conditions – strain 972, OD600, 24 h, no modulator, primary screen (AID 1090);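 also: basal condition with compound alone and no growth modifier present; test concentration not given here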; settings: S. pombe 972 growth, higher = more signal, called active from +8 up or from −8 down
# [14] = budding yeast growth modifiers under rapamycin – strain BY4716, OD600, 96 h, primary screen (AID 1091); also: test concentration not given here; settings: S. cerevisiae BY4716 + rapamycin, higher = more signal, called active from +8 up or from −8 down
# [15] = molecular target: Torsin-1A-interacting protein 2 (Homo sapiens) (UniProt Q8NFQ8); test: small molecules binding lysate-expressed LULL1 – cell lysate, human LULL1 lysate, 635/667 nm fluorescence, primary screen (AID 1092); settings: small-molecule microarray, hLULL1 lysate binding, 635 nm fluorescence; higher = more signal;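 also: probe is lysate of COS7 cells overexpressing human LULL1; score merges per-feature 667 nm fluorescence with signal-to-noise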
# [16] = optical density change of DRC41 E. coli – strain DRC41, OD650, 24 h, E. coli filamentation project, primary screen (AID 1093);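 also: MC1000 strain lacking acrAB efflux and sulA so SOS filamentation is blocked; test concentration not given here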; settings: E. coli DRC41 growth, higher = more signal, called active from +8 up or from −8 down
# [17] = probe aLefty2 binding to arrayed compounds – biochemical, biotinylated probe, 635/667 nm fluorescence, primary screen (AID 1094); settings: small-molecule microarray, higher = more signal;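 also: score merges spot fluorescence near 667 nm with spot signal-to-noise ratio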
# [18] = test system: Noggin (protein binding on small-molecule microarray); test: small molecules binding Noggin protein – biochemical, 635/667 nm fluorescence, primary screen (AID 1095); settings: 635 nm fluorescence, higher = more signal;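 also: score merges 667 nm feature fluorescence with signal to noise over triplicate slides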
# [19] = molecular target: Neurogenic locus notch homolog protein 3 (Homo sapiens) (UniProt Q9UM47); test: small molecules binding NOTCH3 protein – biochemical, 635/667 nm fluorescence, primary screen (AID 1096); settings: small-molecule microarray, 635 nm fluorescence, higher = more signal
# [20] = probe aEGFR binding to arrayed compounds – biochemical, biotinylated probe, 635/667 nm fluorescence, primary screen (AID 1097); settings: small-molecule microarray, higher = more signal;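 also: probe is a biotinylated anti-EGFR antibody binding compounds printed on slides; score combines fluorescence near 667 nm and signal to noise of each spot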
# Neurogenic locus notch homolog protein 3 (Homo sapiens), sequence (Q9UM47 whole entry, looked up): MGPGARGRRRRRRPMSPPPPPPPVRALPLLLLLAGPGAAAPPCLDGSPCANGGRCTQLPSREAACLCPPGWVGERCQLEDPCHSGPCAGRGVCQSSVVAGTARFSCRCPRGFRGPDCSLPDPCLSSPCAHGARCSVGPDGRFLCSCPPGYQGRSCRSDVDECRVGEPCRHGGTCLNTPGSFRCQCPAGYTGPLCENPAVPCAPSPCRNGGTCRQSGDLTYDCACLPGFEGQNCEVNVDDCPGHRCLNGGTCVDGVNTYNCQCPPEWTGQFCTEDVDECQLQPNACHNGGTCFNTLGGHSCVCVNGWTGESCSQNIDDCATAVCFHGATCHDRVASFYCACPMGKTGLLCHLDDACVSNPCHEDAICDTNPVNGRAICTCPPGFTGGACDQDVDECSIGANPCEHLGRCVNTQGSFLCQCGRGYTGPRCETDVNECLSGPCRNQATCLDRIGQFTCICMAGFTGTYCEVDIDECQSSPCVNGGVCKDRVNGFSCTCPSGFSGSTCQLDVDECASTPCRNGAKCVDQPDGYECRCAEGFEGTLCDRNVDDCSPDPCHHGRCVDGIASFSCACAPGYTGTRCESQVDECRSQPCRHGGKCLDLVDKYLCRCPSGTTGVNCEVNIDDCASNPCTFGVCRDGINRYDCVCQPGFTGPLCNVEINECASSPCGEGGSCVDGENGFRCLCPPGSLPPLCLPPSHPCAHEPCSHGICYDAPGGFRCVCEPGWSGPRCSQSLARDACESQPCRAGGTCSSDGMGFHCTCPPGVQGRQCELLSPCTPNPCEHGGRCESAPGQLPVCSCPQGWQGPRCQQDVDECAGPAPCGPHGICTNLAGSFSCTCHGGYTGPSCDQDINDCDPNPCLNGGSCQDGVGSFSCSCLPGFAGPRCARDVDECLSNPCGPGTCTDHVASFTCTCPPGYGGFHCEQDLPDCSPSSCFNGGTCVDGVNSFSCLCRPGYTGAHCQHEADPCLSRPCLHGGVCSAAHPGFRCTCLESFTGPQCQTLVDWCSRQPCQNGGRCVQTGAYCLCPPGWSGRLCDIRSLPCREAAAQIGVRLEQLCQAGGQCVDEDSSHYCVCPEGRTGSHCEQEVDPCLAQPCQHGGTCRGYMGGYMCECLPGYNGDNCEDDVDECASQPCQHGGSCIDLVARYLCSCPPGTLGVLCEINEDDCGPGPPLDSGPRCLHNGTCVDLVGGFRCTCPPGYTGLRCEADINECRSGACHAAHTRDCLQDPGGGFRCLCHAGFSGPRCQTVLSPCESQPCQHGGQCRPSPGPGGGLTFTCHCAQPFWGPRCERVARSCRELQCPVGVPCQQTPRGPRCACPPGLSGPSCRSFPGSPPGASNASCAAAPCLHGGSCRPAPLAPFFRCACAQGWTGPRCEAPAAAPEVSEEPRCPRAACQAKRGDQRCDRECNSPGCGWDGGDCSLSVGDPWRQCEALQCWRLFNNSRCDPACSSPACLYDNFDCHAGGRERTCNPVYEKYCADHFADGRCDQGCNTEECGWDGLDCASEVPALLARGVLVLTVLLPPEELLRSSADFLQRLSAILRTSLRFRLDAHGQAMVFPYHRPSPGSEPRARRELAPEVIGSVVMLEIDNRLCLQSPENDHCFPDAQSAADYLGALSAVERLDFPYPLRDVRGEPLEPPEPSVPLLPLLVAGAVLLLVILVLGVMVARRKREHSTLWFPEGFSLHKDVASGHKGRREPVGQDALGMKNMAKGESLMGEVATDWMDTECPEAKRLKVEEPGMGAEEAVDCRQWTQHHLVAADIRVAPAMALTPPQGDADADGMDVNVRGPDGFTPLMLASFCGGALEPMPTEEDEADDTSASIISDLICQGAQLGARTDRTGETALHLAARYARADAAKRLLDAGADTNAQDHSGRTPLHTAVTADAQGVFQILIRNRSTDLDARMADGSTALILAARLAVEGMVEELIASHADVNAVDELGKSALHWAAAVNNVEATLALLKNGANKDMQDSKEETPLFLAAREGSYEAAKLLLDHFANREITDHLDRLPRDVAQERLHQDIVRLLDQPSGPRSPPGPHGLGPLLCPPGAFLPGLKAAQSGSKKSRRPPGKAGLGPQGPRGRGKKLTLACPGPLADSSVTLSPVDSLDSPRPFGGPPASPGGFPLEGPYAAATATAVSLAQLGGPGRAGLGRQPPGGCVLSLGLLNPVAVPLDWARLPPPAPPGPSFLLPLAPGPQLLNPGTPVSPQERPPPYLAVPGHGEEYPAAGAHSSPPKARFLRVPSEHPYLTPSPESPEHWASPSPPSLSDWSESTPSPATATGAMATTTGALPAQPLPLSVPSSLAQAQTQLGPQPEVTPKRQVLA
# Neurogenic locus notch homolog protein 2 (Homo sapiens), sequence (Q04721 whole entry, looked up, canonical isoform): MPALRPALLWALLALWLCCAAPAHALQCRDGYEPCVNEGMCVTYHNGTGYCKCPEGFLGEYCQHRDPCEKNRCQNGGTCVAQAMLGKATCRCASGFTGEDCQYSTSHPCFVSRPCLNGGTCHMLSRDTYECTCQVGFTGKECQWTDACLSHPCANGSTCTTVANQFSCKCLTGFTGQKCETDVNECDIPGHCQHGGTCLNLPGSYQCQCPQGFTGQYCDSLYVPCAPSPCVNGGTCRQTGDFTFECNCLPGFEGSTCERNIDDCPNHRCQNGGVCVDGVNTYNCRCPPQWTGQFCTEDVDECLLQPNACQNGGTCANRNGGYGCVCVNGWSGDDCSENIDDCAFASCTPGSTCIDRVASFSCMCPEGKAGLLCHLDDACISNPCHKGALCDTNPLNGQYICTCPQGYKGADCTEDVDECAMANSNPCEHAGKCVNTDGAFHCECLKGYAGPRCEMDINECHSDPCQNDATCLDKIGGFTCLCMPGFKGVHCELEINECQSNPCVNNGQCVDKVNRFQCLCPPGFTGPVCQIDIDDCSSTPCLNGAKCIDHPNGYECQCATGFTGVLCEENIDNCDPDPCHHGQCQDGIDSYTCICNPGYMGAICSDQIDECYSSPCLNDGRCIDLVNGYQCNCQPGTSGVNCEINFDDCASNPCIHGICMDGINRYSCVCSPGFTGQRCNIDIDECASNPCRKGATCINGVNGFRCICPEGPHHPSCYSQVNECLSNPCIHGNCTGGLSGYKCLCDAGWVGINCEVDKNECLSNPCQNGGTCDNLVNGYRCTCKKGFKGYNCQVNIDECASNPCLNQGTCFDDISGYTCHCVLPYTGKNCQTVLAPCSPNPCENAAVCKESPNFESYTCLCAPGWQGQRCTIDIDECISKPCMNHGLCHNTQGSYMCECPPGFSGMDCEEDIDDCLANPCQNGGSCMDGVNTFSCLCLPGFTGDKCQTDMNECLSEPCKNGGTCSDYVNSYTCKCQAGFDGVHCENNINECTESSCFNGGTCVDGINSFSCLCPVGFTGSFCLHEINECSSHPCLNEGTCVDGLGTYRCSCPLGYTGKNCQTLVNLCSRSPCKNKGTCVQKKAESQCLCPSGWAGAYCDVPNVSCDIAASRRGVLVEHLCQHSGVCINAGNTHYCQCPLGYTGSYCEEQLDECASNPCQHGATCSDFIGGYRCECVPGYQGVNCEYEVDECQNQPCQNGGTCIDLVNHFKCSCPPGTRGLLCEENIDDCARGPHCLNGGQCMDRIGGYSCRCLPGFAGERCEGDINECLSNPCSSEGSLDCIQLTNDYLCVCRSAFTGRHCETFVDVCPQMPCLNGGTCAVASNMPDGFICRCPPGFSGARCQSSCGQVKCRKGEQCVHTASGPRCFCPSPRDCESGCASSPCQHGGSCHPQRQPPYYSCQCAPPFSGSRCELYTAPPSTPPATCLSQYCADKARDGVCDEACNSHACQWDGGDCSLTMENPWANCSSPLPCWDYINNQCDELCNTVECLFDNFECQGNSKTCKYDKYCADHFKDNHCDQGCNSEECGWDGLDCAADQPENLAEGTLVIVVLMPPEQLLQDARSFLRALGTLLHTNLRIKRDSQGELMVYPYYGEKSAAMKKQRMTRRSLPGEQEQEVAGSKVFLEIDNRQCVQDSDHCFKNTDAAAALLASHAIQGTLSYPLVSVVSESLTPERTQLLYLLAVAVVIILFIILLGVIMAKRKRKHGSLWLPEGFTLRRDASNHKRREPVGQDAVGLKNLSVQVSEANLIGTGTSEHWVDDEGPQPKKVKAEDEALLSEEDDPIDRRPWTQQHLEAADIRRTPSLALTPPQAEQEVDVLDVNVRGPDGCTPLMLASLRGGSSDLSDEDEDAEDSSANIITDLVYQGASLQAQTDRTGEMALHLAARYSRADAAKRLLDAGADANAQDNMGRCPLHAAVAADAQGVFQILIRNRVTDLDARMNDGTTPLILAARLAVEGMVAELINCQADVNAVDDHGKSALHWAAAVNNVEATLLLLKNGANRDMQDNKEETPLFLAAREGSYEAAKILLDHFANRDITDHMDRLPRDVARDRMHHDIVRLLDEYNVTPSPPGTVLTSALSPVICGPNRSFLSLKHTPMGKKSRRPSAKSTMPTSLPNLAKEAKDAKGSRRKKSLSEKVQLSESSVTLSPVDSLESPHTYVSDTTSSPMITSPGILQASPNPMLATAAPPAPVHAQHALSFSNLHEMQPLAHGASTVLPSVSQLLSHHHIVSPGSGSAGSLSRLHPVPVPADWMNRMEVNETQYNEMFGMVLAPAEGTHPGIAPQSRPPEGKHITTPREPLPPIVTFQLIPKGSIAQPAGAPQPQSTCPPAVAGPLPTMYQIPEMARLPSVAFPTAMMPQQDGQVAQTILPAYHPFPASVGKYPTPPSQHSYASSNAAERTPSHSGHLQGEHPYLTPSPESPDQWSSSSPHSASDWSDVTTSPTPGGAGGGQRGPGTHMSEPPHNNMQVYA
Structure (SMILES),composite z-score [1],composite z-score [2],composite z-score [3],composite z-score [4],composite z-score [5],composite z-score [6],composite z-score [7],z-score [8],composite z-score [9],composite z-score [10],composite z-score [11],z-score [12],z-score [13],z-score [14],composite z-score [15],z-score [16],composite z-score [17],composite z-score [18],composite z-score [19],composite z-score [20]
CCC[C@@H]1C[C@@]1(CCC)[C@@H](NC(=O)OCc1ccccc1)c1ccc(-c2ccccc2)cc1,0.49,-0.602,0.0572,-0.68,-0.527,-0.271,-0.76,-1.93 (inactive),-0.294,3.09,-0.936,-0.979 (inactive),-15.5 (active),-0.0091 (inactive),0.543,0.0945 (inactive),0.239,-0.0553,-0.621,-0.186
COC(=O)C(CC#Cc1ccc2c(c1)[C@]1(C(=O)N2)[C@H](C(=O)N2CCN(c3ncccn3)CC2)[C@H]2C(=O)O[C@H](c3ccccc3)[C@H](c3ccccc3)N2[C@@H]1c1ccc(OCCO)cc1)C(=O)OC,-0.448,1.21,-0.0768,0.554,1.16,1.67,1.26,1.97 (inactive),0.38,-0.0296,1.53,3.19 (inactive),2.13 (inactive),5.67 (inactive),2.76,0.54 (inactive),0.0008,1.3,1.02,-0.0177
COc1cccc(/C=C/C=O)c1,0.278,0.187,0.0726,0.505,0.367,-0.437,-0.443,1.02 (inactive),0.375,0.57,0.247,1.95 (inactive),-13.2 (active),-0.144 (inactive),0.205,-0.283 (inactive),0.226,0.137,0.181,0.198
CC(C)(C)OC(=O)CC[C@@]1(C(=O)NCc2ccccc2)N=C(c2ccc(OCCCO)cc2)O[C@@H]1c1ccccc1N=[N+]=[N-],0.418,0.559,0.246,0.885,1.64,1.75,0.968,1.16 (inactive),1.13,0.0115,1.56,0.704 (inactive),0.501 (inactive),3.64 (inactive),3.25,0.516 (inactive),0.372,0.878,1.05,0.224
NCCCCCCNC(=O)[C@@H]1C[C@@H]2C(=O)N[C@@H](CCCCN)C(=O)N2[C@@H]1c1cccc(OCCO)c1,1.06,1.81,0.221,-0.127,0.303,2.53,1.2,3.25 (inactive),-0.175,0.704,1.28,0.825 (inactive),0.962 (inactive),0.487 (inactive),2.14,0.398 (inactive),0.885,0.763,0.362,0.393
CO[C@H]1O[C@H](CO)[C@@H](OC(=O)Nc2ccc3c(c2)OCO3)[C@H](OC(=O)c2cc3ccccc3[nH]2)[C@H]1OC(=O)c1cc2ccccc2[nH]1,-0.0446,-0.152,-0.0047,0.236,-0.904,0.386,0.514,1.13 (inactive),-0.598,0.0623,0.391,-2.1 (inactive),-0.908 (inactive),0.489 (inactive),-0.33,0.382 (inactive),0.0204,0.111,0.123,-0.0828
COC(=O)[C@@]1(Cc2ccc(F)cc2)[C@H]2c3cc(C(=O)N(C)C)n(CCc4ccc(O)c(OC)c4)c3C[C@H]2CN1C(=O)c1ccccc1,1.71,0.245,0.735,1.27,1.27,-0.0157,1.03,0.245 (inactive),1.7,0.372,-0.646,0.503 (inactive),0.459 (inactive),0.689 (inactive),1.01,-0.849 (inactive),1.42,0.446,0.237,1.25
COC(=O)c1c(CC[C@@H](CO)NC(=O)N2CCC[C@H]2Cn2cc(Cc3ccccc3)nn2)oc(C(C)=O)c1C(=O)OC,-0.506,0.268,-0.0759,0.325,0.0554,0.638,1.12,0.0223 (inactive),0.22,0.2,1.28,0.102 (inactive),-0.279 (inactive),-1.45 (inactive),3.14,-0.0178 (inactive),-0.147,0.387,0.524,-0.111
COC(=O)c1nc2oc1CC[C@@H](CO)NC(=O)N(C)Cc1cnnn1C[C@H](Cc1ccccc1)NC2=O,-0.195,-0.328,-0.062,-0.135,-0.444,0.243,0.434,-0.988 (inactive),-1.08,-0.314,0.0909,-1.04 (inactive),0.127 (inactive),-0.335 (inactive),0.715,1.27 (inactive),-0.331,0.419,-0.139,-0.287
COCCOC(=O)N1C(=O)[C@@]2(c3cc(C#CC4=CCCCC4)ccc31)[C@H](c1ccc(OCCO)cc1)N1[C@H](c3ccccc3)[C@H](c3ccccc3)OC(=O)[C@H]1[C@@H]2C(=O)NC[C@H](O)c1ccccc1,0.82,0.366,-0.0032,0.246,1.24,-0.118,1.15,0.745 (inactive),1.44,0.187,1.54,2.04 (inactive),0.798 (inactive),5.7 (inactive),2.6,0.546 (inactive),0.789,1.11,1.07,0.108
